Source: PubChem BioAssay AID646 (Vanderbilt High Throughput Screening Facility, 2007)
Among all 1,900 compounds or so, about 15 (0.8%) were called active. Cut-off read from the data, not from the text of the source: active = luminescence above about 3900; inactive = the rest. These entries were drawn from the full list.

Molecular target: D(1A) dopamine receptor (Homo sapiens) (UniProt P21728)
Test: intrinsic activation of D1 CRE reporter – cell-based, HEK293 D1, CRE-luciferase, secondary assay 1, mechanism study for D1 allosteric modulator project, confirmation (AID 646)
Conditions: no dopamine, at 10 µM, hits give high values

D(1A) dopamine receptor (Homo sapiens), sequence (P21728 whole entry, looked up): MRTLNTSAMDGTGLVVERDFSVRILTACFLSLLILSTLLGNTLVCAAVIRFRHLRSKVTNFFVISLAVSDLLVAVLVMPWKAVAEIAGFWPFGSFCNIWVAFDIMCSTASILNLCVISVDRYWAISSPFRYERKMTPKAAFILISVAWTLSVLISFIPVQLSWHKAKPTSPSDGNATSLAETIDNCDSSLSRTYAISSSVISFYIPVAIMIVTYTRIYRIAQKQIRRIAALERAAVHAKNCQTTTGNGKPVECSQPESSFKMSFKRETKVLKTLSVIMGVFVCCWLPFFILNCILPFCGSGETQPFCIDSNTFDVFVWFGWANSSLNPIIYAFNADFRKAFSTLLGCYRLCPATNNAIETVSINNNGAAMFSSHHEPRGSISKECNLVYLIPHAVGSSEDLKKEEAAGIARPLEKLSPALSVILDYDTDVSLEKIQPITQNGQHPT

luminescence, inactive:
CCOc1cc(-c2noc(CCC(=O)N3CCOCC3)n2)ccc1OC 1180
COC(=O)[C@H](C(C)C)n1c(C)c(C(C)=O)c(C(C)=O)c1C 1540
N#Cc1nc(Cc2ccccc2)oc1NCCc1ccccc1 1730
Cc1cc(C)c2c(n1)nn1c(-n3ccnc3)cc(C)nc21 1660
CC1CCN(c2oc(-c3ccccc3F)nc2C#N)CC1 1620
Cc1ccc(C2CC(c3cccc(Br)c3)n3nc(N)nc3N2)cc1 (stereo not given) 1420
COc1cc(NC(=O)N2CCOCC2)cc(OC)c1 1580
COc1ccc(NC(=O)C2CCCN(S(=O)(=O)c3cccc4cccnc34)C2)cc1OC (stereo not given) 1590
CCCc1nc(-c2ccccc2O)n(-c2ccccc2)n1 1710
COc1ccc(-c2nn3c(-c4ccccc4)nnc3s2)cc1OC 1800
O=C(NCc1ccco1)c1cnn2c(C(F)(F)F)cc(-c3ccco3)nc12 1560
Cc1nn(-c2ccccc2)c2c1C(=O)NC(=O)C(C)(C)C2 1740
COc1ccc(-c2nnc(SCC(=O)NC3CCCCC3)o2)cc1OC 1800
c1coc(-c2nc3nc4ccccc4n3nc2-c2ccco2)c1 1610
CC1(C)Cc2ccccc2-c2nc(CN3CCOCC3)[nH]c(=O)c21 1890
CCCCSc1nc2c(c(=O)n1CC)SC(C)C2 (stereo not given) 1490
CCOC(=O)c1c(NC(=O)CSc2nnc(Cc3csc(N)n3)n2C)sc(C)c1C 1680
C#CCNc1nc(C(C)C)nc2c1nnn2Cc1ccccc1F 1600
C/C(=C\C(=O)c1ccccc1)Nc1cccc(O)c1 1340
O=S(=O)(c1cccs1)N1CCc2ccccc2C1 1530
COc1ccc(CCNC(=O)CCn2c(=O)oc3ccccc32)cc1OC 1540
COc1ccc(CCN(C)C(=O)C2CCCN(Cc3ccc(OC)c(OC)c3)C2)cc1OC (stereo not given) 1520
O=C(C1CCC1)N1CCc2cc(S(=O)(=O)NCc3cccnc3)ccc21 1680
CCOC(=O)c1c(NC(=O)CSc2nnc(CN3CCOCC3)n2C)sc2c1CCCC2 1870
CCSc1ncnc2c(C#N)c3n(c12)CCCCC3 1840
N#Cc1nc(N)nc(N(c2ccccc2)c2ccccc2)n1 1620
COc1ncnc2c1N=C1CC(C)(C)CC(N)=C1S2 1620
N#CCCN1CCN(S(=O)(=O)c2ccc(S(=O)(=O)NC3CCCCC3)cc2)CC1 1130
c1ccc(COc2nsnc2N2CCOCC2)cc1 1550
CCc1cc(=O)oc2cc(OCC(=O)N3CCCc4ccccc43)ccc12 1680
Cn1c(/C(C#N)=C2/CCCCCN2)nc2ccccc21 1800
COc1ccc(Nc2oc(-c3ccccc3Cl)nc2C#N)cc1 1750
CCOc1cc(C(=O)N2CCc3cc(OC)c(OC)cc3C2)ccc1OC(F)F 2710
CCOc1ccc(Nc2oc(Cc3ccccc3)nc2C#N)cc1 1910
CCOc1ccccc1C1CC(c2ccccc2)Nc2nc(N)nn21 (stereo not given) 1700
Cc1cc(C(F)(F)F)nn1-c1nc(-c2ccco2)cc(C(F)(F)F)n1 1710
c1ccc(-c2nnc3n2NC(c2ccc4c(c2)OCO4)S3)cc1 (stereo not given) 1610
CCOC(=O)c1cc2n(c1C)-c1ccccc1C2=O 1720
CCSc1nc(C)nc2c1oc1ccccc12 1590
CCCc1nc(N)nc2c1C(=O)CC(C)(C)C2 1560
CCOc1ccc(Cn2c(SCCCCC#N)nc3c2c(=O)n(C)c(=O)n3C)cc1OCC 1460
CC1CCN(c2nc3c(c(=O)[nH]c(=O)n3C)n2CCCc2ccccc2)CC1 1410
Cc1ccc(-c2nn(-c3ccccc3)cc2CN(Cc2ccccc2)C(=O)CCC(=O)O)o1 1420
CC(C)n1c(C(O)c2ccccc2)nc2ccccc21 (stereo not given) 1600
CCCn1c(=O)c2[nH]c(C3CCCC3)nc2n(CCC)c1=O 1560
Nc1ccc(S(=O)(=O)NC(=O)c2ccccc2)cc1 1560
O=c1cc(-c2ccccc2)nc(N2CCCCC2)[nH]1 1600
COC(=O)c1ccccc1NC(=O)C1CCN(S(=O)(=O)c2cc(OC)ccc2OC)CC1 1480
Cn1c(=O)c2cn(-c3cccc4ccccc34)cc2n(C)c1=O 1650
COc1ccc(-n2c(Cc3cccn3C)nnc2SCC(=O)Nc2cc(C)cc(C)c2)cc1 1500
COc1ccc(CCNC(=O)c2cc3sccc3n2C)cc1OC 1640
COc1ccc(-c2nnn(Cc3nc(N)nc(N4CCCCC4)n3)n2)cc1 1520
CN1CCN(CC(O)COCc2ccc3c(c2)OCO3)CC1 (stereo not given) 1670
COc1ncnc2sc3c(c12)CCCC3 1600
CC(C)C1C2=C(CC(C)(C)CC2=O)ON1c1ccccc1 (stereo not given) 1810
COC(=O)C(C)C1Sc2ccccc2NC1=O (stereo not given) 1730
N#Cc1c(N)sc2c1CCN(C(=O)OCc1ccccc1)C2 1760
CC(=O)OC(C)C[N+](C)(C)C (stereo not given) 1390
O=C(CSc1nnc2scc(-c3ccc(F)cc3)n12)NCc1ccco1 1730
COc1ccc(CCNc2ncnc3nc[nH]c23)cc1OC 1540
CCOc1ccc2[nH]c(=O)c(C(c3nnnn3CCOC)N3CCOCC3)cc2c1 (stereo not given) 1550
N#CCSc1nc2ccccc2c(=O)n1-c1ccccc1 1780
COC(=O)C1=C(C)NC2=C(C(=O)c3ccccc32)C1c1ccc(-c2ccc(C(=O)O)cc2)o1 (stereo not given) 1810
CCn1cc(C(=O)NCC2COc3ccccc3O2)c2cc(OC)c(OC)cc2c1=O (stereo not given) 1710
C/C(Cl)=C\Cn1c(Nc2cccc(C)c2)nc2c1c(=O)n(C)c(=O)n2C 1690
